Data taken from PubChem BioAssay (NCI).
About 83,000 compounds went through this panel and 20% of them were active in at least one assay; those are over-represented in the sample as a whole.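 The endpoint reported here, percent growth, reads 100 for growth as untreated, 0 for no net growth and -100 for all cells dead.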 Unmarked numbers belong to inactive results. The source made the active and inactive calls.

System: HOP-62 NSCLC
Test: NCI-60 one-dose screen, 48 h (100 = growth as untreated, 0 = no growth, -100 = all killed)
Details: 10 µM unless noted
Method: Growth inhibition of the HOP-62 human Non-Small Cell Lung tumor cell line is measured as a screen for anti-cancer activity. Cells are grown in 96 well plates and exposed to the test compound for 48 hours. Compounds are tested at a single concentration, which is 10^-5 M for most compounds. The reported endpoint is percent growth (GI% or GIPRCNT), where numbers from 0 - 100% represent growth inhibition, and numbers from -100% - 0 represent cell death. For example, a value of 40 represents 60% growth inhibition. A value of 0 means no net growth occurred over the course of the experiment. A value of -40 indicates 40% of cells at the beginning of the experiment died by the end of the experiment. A value of -100 means all cells are dead at the end of the experiment.
NCI-60 Human Tumor Cell Lines Screen was performed using the standard one-dose NCI protocol, which is described in more detail at https://dtp.cancer.gov/discovery_development/nci-60/default.htm.
Compounds with GIPRCNT values below 10 were considered active. Activity score was based on GIPRCNT using the following formula: […]
Score is 0 for GIPRCNT values of 100 or above, 50 for GIPRCNT values of 0, and 100 for GIPRCNT values of -100.

SMILES	growth
CCOC(=O)/C=C1\S/C(=N\Nc2cc(=O)[nH]c3ccc(OC)cc23)N(c2ccccc2)C1=O	97.5%
Cc1ccc(S(=O)(=O)c2nc(-c3ccccc3)oc2S(C)=O)cc1 (stereo not given)	78.5%
Cc1c(-c2cnc3ccc(Cl)cc3c2C(=O)O)nnn1-c1ccc(Cl)cc1	89.4%
Cc1cc2c(c(C)n1)CN(C(=O)Nc1nc(-c3cncs3)ccc1N)C2	99.6%
Cc1cc(C(=O)Nc2cc(Nc3ncccc3-c3ncnc4nc[nH]c34)ccc2F)cc(C(C)(C)C#N)c1	48.5%
O=c1c(/C=C/c2c(O)ccc3ccccc23)nnc2sc(-c3cccc([N+](=O)[O-])c3)nn12	31%
COc1cc2c(c(OC)c1OC)CCC(c1cccc(NC(=O)c3cccc(Cl)c3)c1)O2 (stereo not given)	92.8%
COc1ccc(Nc2nccc(Nc3ccc4[nH]ncc4c3)n2)cc1	49%
Cc1ccc(C23CCC(=O)N2CCc2cncn23)cc1 (stereo not given)	94.8%
O=C(Nc1ncc(Cc2ccccc2)s1)c1cc(-c2ccccc2)nc2ccccc12	94.1%
COCCNC(=O)Cc1cc(-c2ccc(Cl)cc2)n(-c2ccccc2)c1C	2.89% (active)
COc1ccc(Nc2nc(Nc3cc(C)[nH]n3)c3cc(OC)c(OC)cc3n2)cc1	-73.3% [20 µM] (active)
CS(=O)(=O)Nc1cc(-c2ccc3ncnc(Nc4cccc(Cl)c4)c3c2)cnc1Cl	3.9% (active)
C#CCOc1ccc(C2=NN(CCCC)C3N=C(Cl)c4ncn(CCCC)c4N23)cc1OCC#C (stereo not given)	90.4%
CCCCC#Cc1c(I)n(C2OC(CO[Si](C)(C)C(C)(C)C)C3OC(C)(C)OC32)c(=O)[nH]c1=O (stereo not given)	102%
O=C(Nc1ccc(Oc2cccc(F)c2)c(Cl)c1)c1cnccn1	42.4%
CCOC(=O)c1cc(C(=O)c2cc(OC)cc(OC)c2)n2ccccc12	30%
COCCn1cc(-c2nc(-c3cc4cccnc4n3C)cs2)c2cc(OC)ccc21	47.2%
COC(=O)[C@@H](Cc1c[nH]c2ccccc12)NC(=O)[C@H](Cc1ccccc1)NCc1ccncc1	93.7%
O=C(Nc1ncc(Cc2ccccc2Cl)s1)c1ccc2c(c1)OCCO2	28.3%

SMILES	growth
C=C(C)Cn1c(SCC(=O)c2cccs2)nc2sc3c(c2c1=O)CCCC3	73.5%
COC(=O)[C@H]1Cc2c([nH]c3ccccc23)[C@H](c2ccc3c(c2)OCO3)N1	107%
COC12C=C/C(=C(/C(=O)OCc3ccccn3)C(=O)CCCCCCCCC3(OC)C=C/C(=C(/C(=O)OCc4ccccn4)C(=O)CCCCCCCC1)O3)O2	20%
O=C(OCc1ccc2c(Br)cc(Br)c(O)c2n1)N1CCN(C(=O)c2cc3ccccc3[nH]2)CC1	23.3%
Cc1cccc(CN(Nc2ccccc2)c2ccccc2)n1	99.8%
C=C(c1ccc(OC)c(/C=C/C(=O)c2cc(OC)c(OC)c(OC)c2)c1)c1cc(OC)c(OC)c(OC)c1	11.5%
CNC(=O)c1cc(Oc2ccc3nc(NC(=O)NC(C)C)sc3c2)ccn1	75.6%
CCN(CC)CCOc1ccc(/C(=C(\C)Cc2ccc(OC)cc2)c2ccc(O)cc2)cc1	25.8%
C=CCNc1ccc2c3c(cccc13)C(=O)N(CC=C)C2=O	108%
CC(C)CCc1nc2ccc(NCc3ccc(OCCN4CCC(C)CC4)cc3)cc2[nH]1	83.6%
CCCCCC(C)(O)C(C(=O)O)c1ccccc1 (stereo not given)	101%
COc1cc(/C=C2\C(=O)N(CCOc3cc(O)c4c(=O)cc(-c5ccccc5)oc4c3)c3ccccc32)cc(OC)c1O	68.7%
C=CN(C(=O)N1CCN(c2cc3c(cc2F)c(=O)c(C(=O)O)cn3C2CC2)CC1)c1nc(-c2ccc(C)cc2)cs1	17.9%
O=C(O)CCCN1C(=O)CSC1=S	103%
COc1ccc2c(c1)C(c1c[nH]c3ccccc13)(c1c[nH]c3ccccc13)CCO2	49.1%
COc1cc2c(cc1-c1c(C)noc1C)ncc1nc(C3CCOCC3)n(C3CCC(OC(F)F)CC3)c12 (stereo not given)	30.4%
COc1ccc(-c2ccc(-c3ccc(C(=N)N)o3)o2)cc1	46.4%
CN1C(=O)N(C)C2C1NN=c1s/c(=C\c3ccccc3F)c(=O)n12 (stereo not given)	32.9%
C=C1C(=O)O[C@H]2[C@H]1CC/C(COC(=O)NCc1ccc(Cn3c(=O)sn(CCCC)c3=O)cc1)=C\CC[C@@]1(C)O[C@@H]21	91.6%
CN1/C(=C/C=C/c2n(Cc3ccc4ccccc4c3)c(Cl)c(Cl)[n+]2Cc2ccc3ccccc3c2)Oc2ccccc21	-85.7% (active)
